Mdm2 MdmX PPI – inhibitors of human Mdm2-MdmX association, primary screen, cell-based, luminescence, split luciferase, SaOS-2, uHTS; Protein Mdm4 (Homo sapiens) + E3 ubiquitin-protein ligase Mdm2 (Homo sapiens), …; SaOS-2 split-luciferase Mdm2/MdmX complementation; inhibition, % at 8 µM; hit rate 3% among 330,000; AID 485346, 2010;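 active = inhibition of at least 50% at 8 µM in the primary screen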
CSC inhib – cancer stem cell viability inhibitors, primary screen, luminescence | cancer stem cell-like cells viability | inhibition, % at 7.5 µM | hit rate 1.1% among 300,000 | AID 2717, 2010; in the data active = inhibition above about 75%; inconclusive = no clear call, values can overlap the other calls; tested in HMLE shEcad cells
Beta cell apopt – inhibitors of cytokine-induced beta cell apoptosis, primary screen, luminescence. protection from apoptosis, % (concentration not given with the values). hit rate 0.8% among 300,000. INS-1E cytokine-induced death, ATP luminescence, 48 h; percent of positive-control rescue, neutral wells zero;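 active = Every replicate reaches about 75%, or at least half do and their mean reaches it too, limit read from the data; inconclusive = At least half of replicates reach the limit but their mean does not; inactive = Under half of replicates reach the limit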;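 note: higher means more ATP so stronger rescue from cytokine killing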
PAX8 inh HTS – inhibitors of PAX8-driven TPO luciferase reporter, primary screen, RMG-I cells, single concentration | SteadyGlo, 24 h | inhibition, % at 12.6 µM | hit rate 1.2% among 360,000;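 active = mean replicate inhibition at least 60% with every replicate also reaching 60%; inconclusive = only one of the two criteria is met; inactive = mean below 60% and not all replicates reaching 60%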;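 note: luciferase light reporting Pax8 driven TPO promoter activity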
Shn3 inh set2 – reduction of Shn3 3'UTR firefly luciferase signal, primary screen, Schnurri-3 inhibitor project, cell-based, Clone20 osteoblasts, set 2; hit rate 0.52% among 360,000; inhibition, % at 12.5 µM; Clone20 osteoblast Shn3 3'UTR firefly luciferase, 24 h;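 active = mean inhibition of at least 75% with every replicate also reaching 75%; inconclusive = mean inhibition at least 75% but some replicate below; inactive = mean inhibition below 75%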
Gli-Sufu block – Gli-Sufu pathway antagonists, primary screen, luciferase luminescence, Sufu-KO-LIGHT cells, uHTS | inhibition, % at 5 µM | hit rate 0.74% among 340,000 | Sufu-KO-LIGHT fibroblasts, Gli luciferase reporter luminescence;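 active = inhibition above about 55%, limit read from the data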
Mdm2 MdmX conf – Mdm2-MdmX complex disruptors, retested hits, confirmation, luminescence, single concentration; Mdm2-MdmX binding, luminescent assay; hit rate 55% among 10,000; shares compounds with Mdm2 MdmX PPI; inhibition, % at 8 µM; in the data active = inhibition above about 40%
FLuc counter – full-length luciferase signal inhibition, confirmation, counter-screen for Mdm2/MdmX interaction inhibitor project, cell-based, single concentration, SaOS-2. shares compounds with Mdm2 MdmX PPI. SaOS-2 full-length luciferase counterscreen, luminescence. inhibition, % at 8 µM. hit rate 77% among 6,200;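 active = mean inhibition at 8 µM reaching about 37%, which flags the compound as non-specific, limit read from the data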;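 note: p53-null SaOS-2 cells with luciferase driven by a doxycycline-inducible promoter; compound on cells about two nights before reading with doxycycline added after day one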
Each line names hits and unclear results; the compound was inactive in the other large screens (follow-up assays come after a bar, where shown). Hits are enriched below; roughly 4% of the tested compounds scored in any of these assays.

C[C@@H]1CN([C@H](C)CO)C(=O)c2cc(NC(=O)NC3CCCCC3)ccc2O[C@@H]1CN(C)S(=O)(=O)c1ccc(F)cc1	none (no result: Mdm2 MdmX PPI, CSC inhib, Beta cell apopt, Shn3 inh set2, Gli-Sufu block)
COc1ccc2nc(NC(=O)C3CCN(S(=O)(=O)c4cccc5nsnc45)CC3)sc2c1	Mdm2 MdmX PPI 65.3, PAX8 inh HTS 62.9 (no result: Beta cell apopt) | Mdm2 MdmX conf 66.1 | FLuc counter 38.6
COc1ccc(-n2nc(C(=O)NCC(=O)Nc3cccc(Cl)c3)c3ccccc3c2=O)cc1OC	Mdm2 MdmX PPI 80 (no result: CSC inhib) | Mdm2 MdmX conf 48 | FLuc counter 37
Cc1cc(C(=O)Nc2ccc3c(c2)C(=O)N(C)[C@H]2CC[C@@H](CC(=O)N[C@@H](C)c4ccccc4)O[C@H]2CO3)no1	none (no result: Mdm2 MdmX PPI, CSC inhib, Beta cell apopt, Shn3 inh set2, Gli-Sufu block)
COc1ccc(C2(C)NC(=O)N(CC(=O)Nc3ccc(-c4nc5ccc(C)cc5s4)cc3)C2=O)cc1 (stereo not given)	none
O=C1NC(=S)N/C1=C/c1cc2c(cc1[N+](=O)[O-])OCO2	Mdm2 MdmX PPI 54.6 | Mdm2 MdmX conf inactive
Cc1nn(CC(=O)Nc2cccc(Cl)c2)c(=O)c2cc(-c3ccccc3)nn12	Mdm2 MdmX PPI 56 | Mdm2 MdmX conf inactive
C[C@H](CO)N1C[C@H](C)[C@H](CN(C)C(=O)NC2CCCC2)Oc2ncc(-c3cccc(C(F)(F)F)c3)cc2C1=O	none (no result: Mdm2 MdmX PPI, CSC inhib, Beta cell apopt, Shn3 inh set2, Gli-Sufu block)
COc1ccc(C2CC(c3ccc4ccccc4c3)=NN2C(=O)CNC2CCCCC2)cc1 (stereo not given)	Mdm2 MdmX PPI 61.8 | Mdm2 MdmX conf inactive
COc1ccc(S(=O)(=O)Nc2ccc3c(c2)C(=O)N([C@H](C)CO)C[C@@H](C)[C@H](CN(C)Cc2ccc(C(F)(F)F)cc2)OCCCC[C@H](C)O3)cc1	none (no result: Mdm2 MdmX PPI, CSC inhib, Beta cell apopt, Shn3 inh set2, Gli-Sufu block)
Cn1c(=O)[nH]c(=O)c2c1nc(N1CCOCC1)n2CCN1CCOCC1	none (no result: PAX8 inh HTS)
O=C(NC1(Cc2ccccc2)CCN(Cc2ccc(-c3ccccc3)cc2)C1=O)c1ccccc1 (stereo not given)	Mdm2 MdmX PPI 63 | Mdm2 MdmX conf 41 | FLuc counter 77
C=C(C)COc1ccc(-c2[nH]ncc2-c2ccccc2OC)c(O)c1	none
O=C(C[C@@H]1C=C[C@H](NC(=O)C2CCC2)[C@@H](CO)O1)NCc1ccncc1	none (no result: Mdm2 MdmX PPI, CSC inhib, Beta cell apopt, Shn3 inh set2, Gli-Sufu block)
COc1ccc(-c2c(C#Cc3ccc(N(C)C)cc3)c3ccccc3n2C)cc1	Mdm2 MdmX PPI 52.5 (no result: CSC inhib) | Mdm2 MdmX conf inactive
COc1ccc(-c2cc3c(=O)n(CC(=O)Nc4ccc(Cl)cc4)nc(C)n3n2)cc1	Mdm2 MdmX PPI 67 | Mdm2 MdmX conf 43 | FLuc counter 67
O=S(=O)(c1cccc(C(F)(F)F)c1)N1CCCC1c1cccnc1 (stereo not given)	none
COc1ccc(S(=O)(=O)NC[C@@H]2CC[C@H]3[C@H](CN3Cc3cc(F)ccc3F)O2)cc1	none (no result: Mdm2 MdmX PPI, CSC inhib, Beta cell apopt, Shn3 inh set2, Gli-Sufu block)
CCCCc1c(-c2ccccc2)ncn1CCc1ccccc1OC	none (no result: Mdm2 MdmX PPI, CSC inhib, Beta cell apopt, Shn3 inh set2, Gli-Sufu block)
O=C(NCc1ccccc1)C1=C[C@@H](c2csc3ccccc23)C[C@@H](OCc2ccc(CO)cc2)O1	Mdm2 MdmX PPI 72, Beta cell apopt 123 | Mdm2 MdmX conf inactive
C=C(C)COc1ccc(-c2[nH]ncc2-c2ccc(Br)cc2)c(O)c1	Mdm2 MdmX PPI 59.7 | Mdm2 MdmX conf 61.9 | FLuc counter 44.4
COc1ccc(CN(C(=O)CSc2nnc(-c3c[nH]c4ccccc34)o2)c2ccc(F)cc2)cc1OC	Mdm2 MdmX PPI 66, PAX8 inh HTS 81 | Mdm2 MdmX conf 74 | FLuc counter 70
Cc1ccc(C(C)C)c(OCC(=O)Nc2ccc3c(c2)nc(CCN2CCCCC2)n3C)c1	Mdm2 MdmX PPI 99, PAX8 inh HTS 83 | Mdm2 MdmX conf 82 | FLuc counter 60
C#CC[N+](C)(C)CCCCCCCCC	Mdm2 MdmX PPI 51 | Mdm2 MdmX conf 49 | FLuc counter 74
CCN1C(=O)/C(=C/c2nc3ccccc3c(=O)[nH]2)c2ccccc21	none (no result: Mdm2 MdmX PPI)
ON=C1c2cc(OCCN3CCCCC3)ccc2-c2ccc(OCCN3CCCCC3)cc21	Mdm2 MdmX PPI 97 (no result: PAX8 inh HTS) | Mdm2 MdmX conf 70 | FLuc counter 91
COc1cccc(NC(=S)NC(=O)/C=C/c2ccc(F)cc2)c1	none
C=C(C(=O)Oc1ccccc1C(C)(C)C)c1ccccc1	Mdm2 MdmX PPI 96, CSC inhib 103 (no result: PAX8 inh HTS, Shn3 inh set2, Gli-Sufu block) | Mdm2 MdmX conf 49 | FLuc counter inactive
CCCNc1nc2c(c(=O)[nH]c(=O)n2C)n1Cc1cccc(Br)c1	Mdm2 MdmX PPI 66 (no result: PAX8 inh HTS) | Mdm2 MdmX conf inactive
O=C(N[C@H]1C/C=C\C[C@H](CC(=O)N(CCO)Cc2ccccc2)C(=O)NC[C@H](c2ccccc2)OC1=O)OCC1c2ccccc2-c2ccccc21	none (no result: CSC inhib, PAX8 inh HTS)
COc1ccc(C2CC(c3ccccc3)=NN2C(=O)COC(=O)c2ccc(S(C)(=O)=O)cc2)cc1 (stereo not given)	none
O=C(C1CC1)N1CC2(C1)[C@H](c1ccccc1)[C@@H](CO)N2Cc1cncnc1	none (no result: Mdm2 MdmX PPI, CSC inhib, Beta cell apopt, Shn3 inh set2, Gli-Sufu block)
COc1ccccc1N(Cc1ccccc1)S(=O)(=O)c1cccc(C(=O)Nc2cc(C)ccn2)c1	Mdm2 MdmX PPI 68 | Mdm2 MdmX conf 56 | FLuc counter 160
CC(=O)n1cc(C2C(=O)CCCC2=O)c2ccccc21	none (no result: PAX8 inh HTS)
C[C@H](CO)N1C[C@H](C)[C@H](CN(C)Cc2ccc(Cl)c(Cl)c2)Oc2ccc(N(C)C)cc2CC1=O	none (no result: Mdm2 MdmX PPI, CSC inhib, Beta cell apopt, Shn3 inh set2, Gli-Sufu block)
O=C(Nc1cc(S(=O)(=O)N2CCOCC2)ccc1Cl)c1cc([N+](=O)[O-])ccc1Cl	Mdm2 MdmX PPI 97 (no result: PAX8 inh HTS) | Mdm2 MdmX conf 44 | FLuc counter inactive
CC(=O)c1ccc(NC(=O)COC(=O)c2c3c(nc4ccccc24)/C(=C\c2cccs2)CCC3)cc1	Mdm2 MdmX PPI 66, CSC inhib 117 (no result: PAX8 inh HTS) | Mdm2 MdmX conf inactive
COC(=O)c1cc(NC(=O)c2c(Cl)nc3sccn23)cc(C(=O)OC)c1	Mdm2 MdmX PPI 68.4 (no result: PAX8 inh HTS) | Mdm2 MdmX conf inactive
O=C(NCc1ccccc1)C1=C[C@@H](c2csc3ccccc23)C[C@@H](OCCCCO)O1	Mdm2 MdmX PPI 74, Beta cell apopt 116, PAX8 inh HTS 77 (no result: Shn3 inh set2) | Mdm2 MdmX conf 75 | FLuc counter 39

Assay outcomes deposited in PubChem by several laboratories.
